{"source": "paper PMC8222333", "about": "“AsCas12a ultra nuclease facilitates the rapid generation of therapeutic cell medicines”;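 note: relative affinity from the bound to unbound sequence frequency ratio in Spec-seq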", "binders": {"B1": {"name": "AATG (dsDNA)", "DNA 1": "GCTATCTAGTGCTCAGTACGCACTGAATGAGGAAACTTCTGGCAGGACCAGGTCATGAGATCGGAAGAGCACACGTCTGAACTCCAGTCA", "DNA 2": "TGACTGGAGTTCAGACGTGTGCTCTTCCGATCTCATGACCTGGTCCTGCCAGAAGTTTCCTCATTCAGTGCGTACTGAGCACTAGATAGC", "RNA": "AAUUUCUACUCUUGUAGAUAGGAAACUUCUGGCAGGACC"}, "B2": {"name": "ATAG (dsDNA)", "DNA 1": "GCTATCTAGTGCTCAGTACGCACTGATAGAGGAAACTTCTGGCAGGACCAGGTCATGAGATCGGAAGAGCACACGTCTGAACTCCAGTCA", "DNA 2": "TGACTGGAGTTCAGACGTGTGCTCTTCCGATCTCATGACCTGGTCCTGCCAGAAGTTTCCTCTATCAGTGCGTACTGAGCACTAGATAGC", "RNA": "AAUUUCUACUCUUGUAGAUAGGAAACUUCUGGCAGGACC"}, "B3": {"name": "ACCT (dsDNA)", "DNA 1": "GCTATCTAGTGCTCAGTACGCACTGACCTAGGAAACTTCTGGCAGGACCAGGTCATGAGATCGGAAGAGCACACGTCTGAACTCCAGTCA", "DNA 2": "TGACTGGAGTTCAGACGTGTGCTCTTCCGATCTCATGACCTGGTCCTGCCAGAAGTTTCCTAGGTCAGTGCGTACTGAGCACTAGATAGC", "RNA": "AAUUUCUACUCUUGUAGAUAGGAAACUUCUGGCAGGACC"}, "B4": {"name": "ATCA (dsDNA)", "DNA 1": "GCTATCTAGTGCTCAGTACGCACTGATCAAGGAAACTTCTGGCAGGACCAGGTCATGAGATCGGAAGAGCACACGTCTGAACTCCAGTCA", "DNA 2": "TGACTGGAGTTCAGACGTGTGCTCTTCCGATCTCATGACCTGGTCCTGCCAGAAGTTTCCTTGATCAGTGCGTACTGAGCACTAGATAGC", "RNA": "AAUUUCUACUCUUGUAGAUAGGAAACUUCUGGCAGGACC"}, "B5": {"name": "ACAT (dsDNA)", "DNA 1": "GCTATCTAGTGCTCAGTACGCACTGACATAGGAAACTTCTGGCAGGACCAGGTCATGAGATCGGAAGAGCACACGTCTGAACTCCAGTCA", "DNA 2": "TGACTGGAGTTCAGACGTGTGCTCTTCCGATCTCATGACCTGGTCCTGCCAGAAGTTTCCTATGTCAGTGCGTACTGAGCACTAGATAGC", "RNA": "AAUUUCUACUCUUGUAGAUAGGAAACUUCUGGCAGGACC"}, "B6": {"name": "ATAT (dsDNA)", "DNA 1": "GCTATCTAGTGCTCAGTACGCACTGATATAGGAAACTTCTGGCAGGACCAGGTCATGAGATCGGAAGAGCACACGTCTGAACTCCAGTCA", "DNA 2": "TGACTGGAGTTCAGACGTGTGCTCTTCCGATCTCATGACCTGGTCCTGCCAGAAGTTTCCTATATCAGTGCGTACTGAGCACTAGATAGC", "RNA": "AAUUUCUACUCUUGUAGAUAGGAAACUUCUGGCAGGACC"}, "B7": {"name": "ACCA (dsDNA)", "DNA 1": "GCTATCTAGTGCTCAGTACGCACTGACCAAGGAAACTTCTGGCAGGACCAGGTCATGAGATCGGAAGAGCACACGTCTGAACTCCAGTCA", "DNA 2": "TGACTGGAGTTCAGACGTGTGCTCTTCCGATCTCATGACCTGGTCCTGCCAGAAGTTTCCTTGGTCAGTGCGTACTGAGCACTAGATAGC", "RNA": "AAUUUCUACUCUUGUAGAUAGGAAACUUCUGGCAGGACC"}, "B8": {"name": "AGGG (dsDNA)", "DNA 1": "GCTATCTAGTGCTCAGTACGCACTGAGGGAGGAAACTTCTGGCAGGACCAGGTCATGAGATCGGAAGAGCACACGTCTGAACTCCAGTCA", "DNA 2": "TGACTGGAGTTCAGACGTGTGCTCTTCCGATCTCATGACCTGGTCCTGCCAGAAGTTTCCTCCCTCAGTGCGTACTGAGCACTAGATAGC", "RNA": "AAUUUCUACUCUUGUAGAUAGGAAACUUCUGGCAGGACC"}}, "data": [{"target": "dAsCas12a E174R (Acidaminococcus sp., UniProt U2UMQ6 1-1307, E174R;D908A;E993A;D1235A)", "experiment": "Spec-seq (native PAGE EMSA with sequencing of bound and unbound); 25 mM Tris-HCl pH 7.4, 150 mM KCl, 5 mM MgCl2, 10% glycerol, 1 mM DTT, 40 ng/uL salmon sperm DNA; 400 nM Cas12a, 480 nM crRNA, 50 nM library, 37 C 1 h; native PAGE at room temperature; high values mean tight binding", "settings": "protein: recombinant", "units": {"binding signal": "lnKA"}, "values": [{"binder": "B1", "binding signal": -8.3}, {"binder": "B2", "binding signal": -8.88}, {"binder": "B3", "binding signal": -8.9}, {"binder": "B4", "binding signal": -8.4}, {"binder": "B5", "binding signal": -8.97}, {"binder": "B6", "binding signal": -8.59}, {"binder": "B7", "binding signal": -8.92}, {"binder": "B8", "binding signal": -8.84}]}, {"target": "dAsCas12a S542R (Acidaminococcus sp., UniProt U2UMQ6 1-1307, S542R;D908A;E993A;D1235A)", "experiment": "Spec-seq (native PAGE EMSA with sequencing of bound and unbound); 25 mM Tris-HCl pH 7.4, 150 mM KCl, 5 mM MgCl2, 10% glycerol, 1 mM DTT, 40 ng/uL salmon sperm DNA; 400 nM Cas12a, 480 nM crRNA, 50 nM library, 37 C 1 h; native PAGE at room temperature; high values mean tight binding", "settings": "protein: recombinant", "units": {"binding signal": "lnKA"}, "values": [{"binder": "B1", "binding signal": -8.21}, {"binder": "B2", "binding signal": -8.31}, {"binder": "B3", "binding signal": -7.8}, {"binder": "B4", "binding signal": -5.58}, {"binder": "B5", "binding signal": -8.62}, {"binder": "B6", "binding signal": -8.38}, {"binder": "B7", "binding signal": -6.94}, {"binder": "B8", "binding signal": -8.44}]}, {"target": "d-enCas12a (Acidaminococcus sp., UniProt U2UMQ6 1-1307, E174R;S542R;K548R;D908A;E993A;D1235A)", "experiment": "Spec-seq (native PAGE EMSA with sequencing of bound and unbound); 25 mM Tris-HCl pH 7.4, 150 mM KCl, 5 mM MgCl2, 10% glycerol, 1 mM DTT, 40 ng/uL salmon sperm DNA; 400 nM Cas12a, 480 nM crRNA, 50 nM library, 37 C 1 h; native PAGE at room temperature; high values mean tight binding", "settings": "protein: recombinant", "units": {"binding signal": "lnKA"}, "values": [{"binder": "B1", "binding signal": -3.79}, {"binder": "B2", "binding signal": -5.6}, {"binder": "B3", "binding signal": -5.41}, {"binder": "B4", "binding signal": -1.74}, {"binder": "B5", "binding signal": -5.81}, {"binder": "B6", "binding signal": -5.63}, {"binder": "B7", "binding signal": -4.21}, {"binder": "B8", "binding signal": -5.86}]}, {"target": "d-enCas12a-Ultra (Acidaminococcus sp., UniProt U2UMQ6 1-1307, E174R;S542R;K548R;M537R;F870L;D908A;E993A;D1235A)", "experiment": "Spec-seq (native PAGE EMSA with sequencing of bound and unbound); 25 mM Tris-HCl pH 7.4, 150 mM KCl, 5 mM MgCl2, 10% glycerol, 1 mM DTT, 40 ng/uL salmon sperm DNA; 400 nM Cas12a, 480 nM crRNA, 50 nM library, 37 C 1 h; native PAGE at room temperature; high values mean tight binding", "settings": "protein: recombinant", "units": {"binding signal": "lnKA"}, "values": [{"binder": "B1", "binding signal": -1.81}, {"binder": "B2", "binding signal": -3.31}, {"binder": "B3", "binding signal": -2.23}, {"binder": "B4", "binding signal": -0.402}, {"binder": "B5", "binding signal": -3.49}, {"binder": "B6", "binding signal": -3.33}, {"binder": "B7", "binding signal": -0.992}, {"binder": "B8", "binding signal": -3.51}]}]}
